# “And” between values parts separate entries of the source, which are not always exact repeats. Equal values may be shown once. More than one record can exist for a structure, and the calls need not agree. The source made the active and inactive calls. How the source made its calls: active means hit-call score of the fitted dose curve at least 0.9, where 1 is the maximum; inactive means score below 0.9.
# Experiment: CCTE_Padilla_ZF_144hpf_TERATOSCORE: (Legacy) CCTE's 144 Hour Post-fertilization zebrafish Assay Teratoscore, Padilla Lab (AID 2283679);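 on AC50: zebrafish embryos with chorions exposed by immersion from 6-8 hpf to 5 dpf with daily renewal; teratogenicity score from eye scoring of death hatching and malformations at 144 hpf; higher score means more developmental defects relative to DMSO baseline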
# How it was run: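 Larvae scored by eye at 144 hpf for death, hatching and malformations after a day in clean Hanks'. Before that, daily-renewed exposure at 80 uM (0.4% DMSO, 26C) from roughly 6-8 hpf through 5 dpf, 4 embryos per chemical.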
Structure (SMILES),outcome,AC50
CCCN(CCC)c1c([N+](=O)[O-])cc(C(F)(F)F)c(N)c1[N+](=O)[O-],inactive,–
O=C(O)C1(C(=O)Nc2ccc(Cl)cc2Cl)CC1,–,22.7 µM (active)
CCCCOCCOCCOCc1cc2c(cc1CCC)OCO2,–,15.3 µM (active)
c1ccc(Nc2ccccc2)cc1,–,64 µM (active)
S=C(S)NCCNC(=S)S.[Mn+2].[S-]C([S-])=NCCN=C([S-])[S-].[Zn+2],inactive,29.3 µM (active)
CCN(Cc1c(F)cccc1Cl)c1c([N+](=O)[O-])cc(C(F)(F)F)cc1[N+](=O)[O-],–,0.00783 µM (active)
COCCO,inactive,–
CCOC(=O)C(C)Oc1ccc(Oc2nc3ccc(Cl)cc3o2)cc1 (centres undefined),–,2.06 µM (active)
O=C(c1ccc(O)cc1O)c1ccc(O)cc1O,–,95.2 µM (active)
CC(C)(c1ccc(O)cc1)c1ccc(O)cc1,–,57 µM (active) and 66.2 µM (active)
CCCN(CCC)C(=O)SCC,inactive,–
S=C([S-])NCCNC(=S)[S-].[Mn+2],–,1.04 µM (active)
CCCCOC(=O)C(C)Oc1ccc(Oc2ccc(C(F)(F)F)cn2)cc1 (centres undefined),–,16.1 µM (active)
N[C@@H](Cc1cc(I)c(Oc2ccc(O)c(I)c2)c(I)c1)C(=O)O,–,0.331 µM (active)
CN(C)C(=O)Nc1ccc(Cl)c(Cl)c1,inactive,–
CCCOC(=O)c1ccc(C(=O)OCCC)nc1,–,1.7 µM (active)
CCN(CC)C(=O)c1cccc(C)c1,inactive,–
CCCCCOC(=O)COc1cc(N2C(=O)C3=C(CCCC3)C2=O)c(F)cc1Cl,–,3.14 µM (active)

# — PubChem BioAssay (EPA / NIEHS)
